Data reported in the supplement of paper PMC9262897, “Low-cost anti-mycobacterial drug discovery using engineered E. coli” (Nature Communications, 2022).
Counter-ions that a name gives are not always drawn. ± gives the standard deviation of the averaged measurements.

The compounds below were run on E. coli TESEC Mtb DapB (assay: growth (OD600 after 10 h); higher = more growth (less inhibition)). Conditions: arabinose induction (level): High; compound 0.1 mM; raw OD600 reference: median of DMSO wells […], cell-free background 0.041.
Method: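 TESEC E. coli strains in which the native enzyme is deleted and replaced by arabinose-inducible Mtb Asd, DapB, CysH or TrpD, each grown in its selective medium. Strains were screened against the Prestwick library at 0.1 mM and 1% DMSO in 384-well format at low and high arabinose induction. Growth is read as OD600 after 10 h in triplicate.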

Question: How did the growth turn out when `CN1C[C@H](CNC(=O)OCc2ccccc2)C[C@@H]2c3cccc4c3c(cn4C)C[C@H]21` [Metergoline] was run?
Answer: 0.048 ± 0.0011

Question: How did the growth turn out when `C[C@]12C[C@H]3S[C@H]3C[C@@H]1CC[C@@H]1[C@@H]2CC[C@]2(C)[C@@H](O)CC[C@@H]12` [Epitiostanol] was run?
Answer: 0.203 ± 0.01

Question: For `CCN[C@@H](C)Cc1cccc(C(F)(F)F)c1` [Dexfenfluramine hydrochloride], which growth is on record?
Answer: 0.189 ± 0.0055

Question: For `C#CCN(C)[C@H](C)Cc1ccccc1` [Selegiline hydrochloride], which growth is on record?
Answer: 0.222 ± 0.018

Question: For `NCCc1c[nH]c2ccc(O)cc12` [Serotonin hydrochloride], which growth is on record?
Answer: 0.209 ± 0.011

Question: For `C[C@]12CC[C@H](O)C[C@H]1CC[C@@H]1[C@@H]2C[C@@H](O)[C@]2(C)[C@@H](C3=CC(=O)OC3)CC[C@]12O` [Digoxigenin], which growth is on record?
Answer: 0.1864 ± 0.00095

Question: For `CC[N+]1(C)CCCC(OC(=O)C(O)(c2ccccc2)c2ccccc2)C1` (stereo not given) [Pipenzolate bromide], which growth is on record?
Answer: 0.234 ± 0.013

Question: Which growth does the source give for `CNC(=O)Oc1ccc2c(c1)[C@]1(C)CCN(C)[C@@H]1N2C` [Eserine hemisulfate salt] here?
Answer: 0.187 ± 0.015

Question: How did the growth turn out when `C[N+]1([O-])[C@@H]2C[C@@H](OC(=O)[C@H](CO)c3ccccc3)C[C@H]1[C@@H]1O[C@@H]12` (stereo not given in full) [Scopolamin-N-oxide hydrobromide] was run?
Answer: 0.221 ± 0.012

Question: With `C[C@@H]1C[C@@H]([C@H](O)CC2CC(=O)NC(=O)C2)C(=O)[C@@H](C)C1` [Cycloheximide] as the compound, how does the growth read?
Answer: 0.231 ± 0.031

Question: `CCC1=C[C@H]2CN3CCc4c([nH]c5ccccc45)[C@](C(=O)OC)(C2)[C@H]13` [Catharanthine] was tested. Which growth did it give?
Answer: 0.167 ± 0.0065

Question: With `CC(C)(C)NCC(O)c1cc(Cl)c(N)c(Cl)c1` (stereo not given) [Clenbuterol hydrochloride] as the compound, how does the growth read?
Answer: 0.185 ± 0.011

Question: `CN1CCC2(C)c3cc(O)ccc3N(C)C12` (single isomer, unassigned; (-)) [(-)-Eseroline fumarate salt] was tested. Which growth did it give?
Answer: 0.197 ± 0.0051

Question: For `C=CC[C@]1(O)CC[C@H]2[C@@H]3CCC4=CC(=O)CCC4=C3C=C[C@@]21C` [Altrenogest], which growth is on record?
Answer: 0.148 ± 0.002

Question: How did the growth turn out when `O=c1[nH]oc2c1CCNC2` [THIP Hydrochloride] was run?
Answer: 0.2018 ± 0.0015

Question: With `CCCCCC[C@H]1C(=O)O[C@H](C)[C@H](NC(=O)c2cccc(NC=O)c2O)C(=O)O[C@@H](C)[C@@H]1OC(=O)CC(C)C` [Antimycin A] as the compound, how does the growth read?
Answer: 0.15 ± 0.018

Question: With `O=[N+]([O-])O[C@@H]1CO[C@H]2[C@@H]1OC[C@@H]2O` [Isosorbide mononitrate] as the compound, how does the growth read?
Answer: 0.176 ± 0.0055

Question: For `CC(CCc1ccccc1)NC(C)C(O)c1ccc(O)cc1` (stereo not given) [Nylidrin], which growth is on record?
Answer: 0.222 ± 0.027

Question: `O=c1[nH]c2ccccc2n1CCCN1CCC(n2c(=O)[nH]c3cc(Cl)ccc32)CC1` [Domperidone] was tested. Which growth did it give?
Answer: 0.137 ± 0.005

Question: For `C[CH2][Hg][S]c1ccccc1C(=O)[O-].[Na+]` [Thimerosal], which growth is on record?
Answer: 0.207 ± 0.019

Same assay, conditions: arabinose induction (level): Low; compound 0.1 mM; raw OD600 reference: median of DMSO wells 0.227, cell-free background 0.041

Question: How did the growth turn out when `CN1C[C@H](CNC(=O)OCc2ccccc2)C[C@@H]2c3cccc4c3c(cn4C)C[C@H]21` [Metergoline] was run?
Answer: 0.0468 ± 0.00083

Question: How did the growth turn out when `C[C@]12C[C@H]3S[C@H]3C[C@@H]1CC[C@@H]1[C@@H]2CC[C@]2(C)[C@@H](O)CC[C@@H]12` [Epitiostanol] was run?
Answer: 0.21 ± 0.029

Question: `CCN[C@@H](C)Cc1cccc(C(F)(F)F)c1` [Dexfenfluramine hydrochloride] was tested. Which growth did it give?
Answer: 0.246 ± 0.0058

Question: Which growth does the source give for `C#CCN(C)[C@H](C)Cc1ccccc1` [Selegiline hydrochloride] here?
Answer: 0.219 ± 0.0087

Question: Which growth does the source give for `NCCc1c[nH]c2ccc(O)cc12` [Serotonin hydrochloride] here?
Answer: 0.237 ± 0.0078

Question: Which growth does the source give for `C[C@]12CC[C@H](O)C[C@H]1CC[C@@H]1[C@@H]2C[C@@H](O)[C@]2(C)[C@@H](C3=CC(=O)OC3)CC[C@]12O` [Digoxigenin] here?
Answer: 0.244 ± 0.0061

Question: For `CC[N+]1(C)CCCC(OC(=O)C(O)(c2ccccc2)c2ccccc2)C1` (stereo not given) [Pipenzolate bromide], which growth is on record?
Answer: 0.263 ± 0.058

Question: Which growth does the source give for `CNC(=O)Oc1ccc2c(c1)[C@]1(C)CCN(C)[C@@H]1N2C` [Eserine hemisulfate salt] here?
Answer: 0.206 ± 0.0057

Question: With `C[N+]1([O-])[C@@H]2C[C@@H](OC(=O)[C@H](CO)c3ccccc3)C[C@H]1[C@@H]1O[C@@H]12` (stereo not given in full) [Scopolamin-N-oxide hydrobromide] as the compound, how does the growth read?
Answer: 0.257 ± 0.025

Question: Which growth does the source give for `C[C@@H]1C[C@@H]([C@H](O)CC2CC(=O)NC(=O)C2)C(=O)[C@@H](C)C1` [Cycloheximide] here?
Answer: 0.258 ± 0.027

Question: For `CCC1=C[C@H]2CN3CCc4c([nH]c5ccccc45)[C@](C(=O)OC)(C2)[C@H]13` [Catharanthine], which growth is on record?
Answer: 0.1738 ± 0.0015

Question: Which growth does the source give for `CC(C)(C)NCC(O)c1cc(Cl)c(N)c(Cl)c1` (stereo not given) [Clenbuterol hydrochloride] here?
Answer: 0.191 ± 0.0053

Question: Which growth does the source give for `CN1CCC2(C)c3cc(O)ccc3N(C)C12` (single isomer, unassigned; (-)) [(-)-Eseroline fumarate salt] here?
Answer: 0.209 ± 0.034

Question: Which growth does the source give for `C=CC[C@]1(O)CC[C@H]2[C@@H]3CCC4=CC(=O)CCC4=C3C=C[C@@]21C` [Altrenogest] here?
Answer: 0.162 ± 0.006

Question: Which growth does the source give for `O=c1[nH]oc2c1CCNC2` [THIP Hydrochloride] here?
Answer: 0.238 ± 0.014

Question: For `CCCCCC[C@H]1C(=O)O[C@H](C)[C@H](NC(=O)c2cccc(NC=O)c2O)C(=O)O[C@@H](C)[C@@H]1OC(=O)CC(C)C` [Antimycin A], which growth is on record?
Answer: 0.278 ± 0.058

Question: `O=[N+]([O-])O[C@@H]1CO[C@H]2[C@@H]1OC[C@@H]2O` [Isosorbide mononitrate] was tested. Which growth did it give?
Answer: 0.216 ± 0.03

Question: For `CC(CCc1ccccc1)NC(C)C(O)c1ccc(O)cc1` (stereo not given) [Nylidrin], which growth is on record?
Answer: 0.243 ± 0.0092

Question: With `O=c1[nH]c2ccccc2n1CCCN1CCC(n2c(=O)[nH]c3cc(Cl)ccc32)CC1` [Domperidone] as the compound, how does the growth read?
Answer: 0.152 ± 0.0037

Question: For `C[CH2][Hg][S]c1ccccc1C(=O)[O-].[Na+]` [Thimerosal], which growth is on record?
Answer: 0.214 ± 0.014
